The values that follow come from PubChem BioAssay (Tox21).

“And” between values parts separate entries of the source, which are not always exact repeats. Identical values can stand only once. Inconclusive results are not listed. Some compounds were tested as several samples or in several runs, with calls that do not always agree. The source made the active and inactive calls. Unless noted, calls come from the whole dose curve; as a rule, active = well fitted curve in the direction sought with a large enough effect in the repeat runs; inconclusive = weak or mixed curves; inactive = no such curve, though single readings can be large; an effect the other way counts as inactive or inconclusive.

Test [1] is described as follows: qHTS assay to identify small molecule agonists of the peroxisome proliferator-activated receptor delta (PPARd) signaling pathway - cell viability counter screen (AID 743211). Note: nearly all actives have a fitted effect of over 55% in size. Note: potency is the fitted concentration of half-maximal effect. The method in brief: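 Multiplexed format: after the 2 h room-temperature LiveBLAzer B/G FRET step, CellTiter-Glo was added to the same wells. Luminescence after 30 min gave cell viability; compound exposure was 17 h at 37C.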

Test [2] deals with Peroxisome proliferator-activated receptor delta (Homo sapiens) (UniProt Q03181). Kind of test: qHTS assay to identify small molecule agonists of the peroxisome proliferator-activated receptor delta (PPARd) signaling pathway (AID 743212; calls by dose curve). The method in brief: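 HEK293H UAS-bla reporter cells, human PPARd system; compounds delivered in DMSO after 5 h plating, then at 37 C. Beta-lactamase FRET read, 2 h RT substrate step.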
Peroxisome proliferator-activated receptor delta (Homo sapiens), sequence (Q03181 whole entry, looked up): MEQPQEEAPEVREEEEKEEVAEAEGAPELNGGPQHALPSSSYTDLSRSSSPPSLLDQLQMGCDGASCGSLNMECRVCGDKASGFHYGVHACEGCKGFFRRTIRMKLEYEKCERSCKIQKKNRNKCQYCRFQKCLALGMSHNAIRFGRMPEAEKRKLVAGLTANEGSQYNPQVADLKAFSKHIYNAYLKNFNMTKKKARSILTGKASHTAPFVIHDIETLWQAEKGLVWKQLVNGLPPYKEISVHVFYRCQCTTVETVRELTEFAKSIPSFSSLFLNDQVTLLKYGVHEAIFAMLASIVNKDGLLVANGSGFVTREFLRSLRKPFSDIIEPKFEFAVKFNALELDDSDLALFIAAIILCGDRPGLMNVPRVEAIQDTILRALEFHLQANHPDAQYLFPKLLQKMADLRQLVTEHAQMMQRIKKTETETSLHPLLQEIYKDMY
(In general: qHTS replaces the single test concentration by a dilution series.)

The nature of test [3]: qHTS assay to identify small molecule antagonists of the peroxisome proliferator-activated receptor delta (PPARd) signaling pathway - cell viability counter screen (AID 743213). Note: nearly all actives have a fitted effect of over 50% in size. The method in brief:
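In this counter screen, HEK293H cells carrying a UAS-beta-lactamase reporter are co-treated with test compounds and 300 nM L165041 (final) for 17 h at 37 C; cell viability is quantified by CellTiter-Glo luminescence.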

Test [4] deals with Peroxisome proliferator-activated receptor delta (Homo sapiens) (UniProt Q03181). Kind of test: qHTS assay to identify small molecule antagonists of the peroxisome proliferator-activated receptor delta (PPARd) signaling pathway (AID 743215; active = well fitted inhibition curve with a large enough effect in the signal ratio in the repeat runs, not every such curve was filed as active; the % refers to the signal ratio;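 note: cells stimulated with agonist L165041 at 300 nM final during compound exposure; series mostly up to about 62 µM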). The method in brief:
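With L165041 present at 300 nM final, compounds were incubated 17 h at 37 C on PPARd UAS-bla HEK293H cells. A FRET-based beta-lactamase substrate was then applied for 2 h at room temperature and fluorescence intensity recorded.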

Test [5] in a line: qHTS assay to identify small molecule antagonists of the farnesoid-X-receptor (FXR) signaling pathway - cell viability counter screen (AID 743221; active = well fitted cell-killing curve with a large enough effect in the repeat runs, not every such curve was filed as active; note: nearly all actives have a fitted effect of over 50% in size). The method in brief:
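CellTiter-Glo, 30 min RT, luminescence; same wells as the LiveBLAzer FRET read. Cells: FXR-UAS-bla HEK 293T. Treatment: compound with chenodeoxycholic acid 50 uM final, 16 h at 37 C.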

Test [6] concerns the target Vitamin D3 receptor (Homo sapiens) (UniProt P11473). Kind of test: qHTS assay to identify small molecule agonists of the vitamin D receptor (VDR) signaling pathway (AID 743222; calls by dose curve). The method in brief:
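VDR-bla cells were seeded, left 4 h, treated with compounds in DMSO for 16 h, incubated 2 h at RT with B/G FRET substrate, and read for fluorescence.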

The target is the same in test [7]. In words: qHTS assay to identify small molecule antagonists of the vitamin D receptor (VDR) signaling pathway (AID 743223; active = well fitted inhibition curve with a large enough effect in the signal ratio in the repeat runs, not every such curve was filed as active; the % refers to the signal ratio). The essentials: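 After VDR-bla cells are plated and left 4 h at 37C, DMSO-dissolved compounds and 3 nM (final) calcitriol agonist are added. Incubation continues 16 h at 37C; FRET beta-lactamase substrate then develops 2 h at room temperature.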

A short description of test [8]: qHTS assay to identify small molecule agonists of the vitamin D receptor (VDR) signaling pathway - cell viability counter screen (AID 743224). Note: nearly all actives have a fitted effect of over 50% in size. Note: potency is the fitted concentration of half-maximal effect. The essentials: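 Here cell health was gauged by luminescent ATP detection (CellTiter-Glo, 30 min RT) in VDR-bla cells that had been incubated with test compounds for 16 h at 37C and 5% CO2.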
Test [9] in a line: qHTS assay to identify small molecule antagonists of the vitamin D receptor (VDR) signaling pathway - cell viability counter screen (AID 743225). Note: nearly all actives have a fitted effect of over 50% in size. Note: potency is the fitted concentration of half-maximal effect. The method in brief:
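Cytotoxicity toward the VDR-bla HEK 293T line was scored by ATP-based CellTiter-Glo luminescence, read in the wells already used for the beta-lactamase readout after 16 h compound treatment under 3 nM 1-alpha,25-dihydroxyvitamin D3 stimulation.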

The nature of test [10]: qHTS assay to identify small molecule agonists of the NFkB signaling pathway (AID 1159509; active = well fitted curve in the direction sought with a large enough effect in the signal ratio in the repeat runs, not every such curve was filed as active; the % refers to the signal ratio; note: series mostly up to about 61 µM). The essentials:
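After overnight attachment, reporter cells received test compounds, DMSO or positive controls and were incubated 5 hr at 37 C. FRET substrate was then added for 1.5 hr at room temperature before dual-emission fluorescence reading.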

The nature of test [11]: qHTS assay to identify small molecule agonists of the NFkB signaling pathway - cell viability counter screen (AID 1159515; calls by dose curve; note: series mostly up to about 61 µM; nearly all actives have a fitted effect of over 55% in size). The method in brief:
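5 hr compound treatment of NFkB-bla ME-180 cells (2,000/well, seeded overnight beforehand), followed by reporter substrate for 1.5 hr. CellTiter-Glo added afterward; luminescence after 30 min RT.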

Test [12] is described as follows: qHTS assay to identify small molecule agonists of the endoplasmic reticulum stress response signaling pathway (AID 1159516; active = well fitted activation curve with a large enough effect in the signal ratio in the repeat runs, not every such curve was filed as active; the % refers to the signal ratio). The method in brief: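 Reporter HeLa cells (ESRE-beta-lactamase) underwent 5 hr compound incubation at 37 C and 5% CO2 in quantitative HTS format. Detection followed 2 hr of FRET substrate loading at room temperature.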
Test [13] is described as follows: qHTS assay to identify small molecule agonists of the endoplasmic reticulum stress response signaling pathway - cell viability counter screen (AID 1159517; calls by dose curve; note: nearly all actives have a fitted effect of over 50% in size; note: potency is the fitted concentration of half-maximal effect). The method in brief:
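Cells, HeLa ESRE-bla; density, 1,500/well; dosing, 5 hr at 37 C, 5% CO2; readout, CellTiter-Glo luminescence after 30 min RT.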

Test [14] in a line: qHTS assay to identify small molecule antagonists of the retinoid-related orphan receptor gamma (ROR-gamma) signaling pathway - cell viability counter screen (AID 1159520). Note: nearly all actives have a fitted effect of over 50% in size. Note: potency is the fitted concentration of half-maximal effect. The essentials: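 Cytotoxicity was read from cellular ATP (CellTiter-Glo luminescence) after 16 hr at 37 C with 1 uM doxycycline induction. The inducer was added 2 hr after compound transfer to Tet-on ROR gamma CHO cells.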

Test [15] deals with Nuclear receptor ROR-gamma (Homo sapiens) (UniProt P51449). In words: qHTS assay to identify small molecule antagonists of the retinoid-related orphan receptor gamma (ROR-gamma) signaling pathway (AID 1159521; note: nearly all actives have a fitted effect of over 50% in size; note: potency is the fitted concentration of half-maximal effect). The essentials:
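Readout: ONE-Glo luciferase luminescence, 30 min at room temperature. System: Tet-on RORγ CHO, RORE-LUC. Sequence: compound 2 h, doxycycline 1 uM final, 16 h at 37 C.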

Test [16] in a line: qHTS assay to identify small molecule agonists of the AP-1 signaling pathway - cell viability counter screen (AID 1159525; calls by dose curve; note: nearly all actives have a fitted effect of over 55% in size). The method in brief: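 Luminescent ATP readout (Cell Titer Glo, 30 min RT), normalised to DMSO and tetra n-octyl ammonium bromide controls. Cells were ME-180 AP-1-bla in 0.5% dialyzed FBS Opti-MEM, with a 5 h, 37 °C compound exposure.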
Test [17] in a line: qHTS assay to identify small molecule agonists of the AP-1 signaling pathway (AID 1159526; calls by dose curve).
Test [18] addresses Bile acid receptor (Homo sapiens) (UniProt Q96RI1). Kind of test: qHTS assay to identify small molecule antagonists of the farnesoid-X-receptor (FXR) signaling pathway (AID 743217; active = well fitted inhibition curve with a large enough effect in the signal ratio in the repeat runs, not every such curve was filed as active; the % refers to the signal ratio). The method in brief:
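In this cell-based antagonist screen, inhibition of CDCA-driven (50 uM final) UAS-beta-lactamase expression in HEK 293T cells was measured by FRET fluorescence following 16 h compound exposure at 37 °C.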

Test [19] shares this target. Kind of test: qHTS assay to identify small molecule agonists of the farnesoid-X-receptor (FXR) signaling pathway (AID 743220; active = well fitted activation curve with a large enough effect in the signal ratio in the repeat runs, not every such curve was filed as active; the % refers to the signal ratio). The essentials: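 Beta-lactamase reporter under UAS control in GeneBLAzer FXR HEK 293T cells (5000/well) measured with LiveBLAzer FRET substrate after 2 h at room temperature. Compound exposure lasted 16 h at 37C.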
Test [20] can be described thus: qHTS assay to identify small molecule agonists of the farnesoid-X-receptor (FXR) signaling pathway - cell viability counter screen (AID 743218). Note: nearly all actives have a fitted effect of over 45% in size. Note: potency is the fitted concentration of half-maximal effect. The essentials:
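After 16 h at 37 C with test compounds, FXR-bla HEK 293T cells were given LiveBLAzer B/G substrate for 2 h at RT and then CellTiter-Glo; luminescence was taken after 30 min.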

Vitamin D3 receptor (Homo sapiens), sequence (P11473 whole entry, looked up): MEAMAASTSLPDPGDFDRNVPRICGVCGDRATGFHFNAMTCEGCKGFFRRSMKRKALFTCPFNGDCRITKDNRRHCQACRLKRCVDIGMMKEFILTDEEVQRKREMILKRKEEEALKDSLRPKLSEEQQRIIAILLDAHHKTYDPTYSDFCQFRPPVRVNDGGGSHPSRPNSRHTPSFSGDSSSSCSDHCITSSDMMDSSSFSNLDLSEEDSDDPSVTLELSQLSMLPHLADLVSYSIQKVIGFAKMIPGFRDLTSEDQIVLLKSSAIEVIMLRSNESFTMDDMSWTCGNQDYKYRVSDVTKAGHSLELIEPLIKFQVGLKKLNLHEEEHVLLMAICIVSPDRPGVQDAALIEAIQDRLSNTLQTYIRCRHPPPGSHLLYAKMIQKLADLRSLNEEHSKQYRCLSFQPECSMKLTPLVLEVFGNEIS
Bile acid receptor (Homo sapiens), sequence (Q96RI1 whole entry, looked up): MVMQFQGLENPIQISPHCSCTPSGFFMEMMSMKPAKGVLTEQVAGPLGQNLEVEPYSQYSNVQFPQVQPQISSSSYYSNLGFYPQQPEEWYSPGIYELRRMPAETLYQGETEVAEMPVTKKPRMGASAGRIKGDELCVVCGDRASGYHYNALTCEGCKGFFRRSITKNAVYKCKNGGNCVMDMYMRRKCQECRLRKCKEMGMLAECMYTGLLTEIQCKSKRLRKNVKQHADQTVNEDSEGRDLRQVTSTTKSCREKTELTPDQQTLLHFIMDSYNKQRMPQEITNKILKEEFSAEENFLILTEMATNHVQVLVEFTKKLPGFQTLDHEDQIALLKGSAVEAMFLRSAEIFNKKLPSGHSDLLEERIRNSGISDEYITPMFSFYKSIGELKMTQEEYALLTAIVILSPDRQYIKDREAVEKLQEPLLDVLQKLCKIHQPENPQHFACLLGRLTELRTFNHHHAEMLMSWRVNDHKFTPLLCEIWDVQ

For `CC(O)CCO` (stereo not given), the Potency result in test [1], in test [2], in [3], in test [4], in [5] and in [8] was “inactive” each time. Also, the Potency result in test [9], in test [11], in test [13], in test [14], in test [15] and in [16] was “inactive” each time. Also, the result in test [6], in [7], in test [10], in [12] and in [17] was inactive.

As to `CC(C)(OOC(C)(C)c1ccccc1)c1ccccc1`, the Potency entry in test [1], in [2], in test [3], in test [4], in [18] and in test [5] was “inactive” throughout. In addition, the Potency result in test [11], in [13], in [14], in test [15] and in [16] was “inactive” throughout. The result in test [19], in [6], in [7], in test [10], in test [12] and in test [17] was inactive.

Turning to `CCC(=O)O[C@H]1CC[C@H]2[C@@H]3CCC4=CC(=O)CC[C@]4(C)[C@H]3CC[C@]12C`, the Potency is 49 µM (active) and inactive in test [1]; 54.9 µM (active) and inactive in test [20]; 12.3 µM (active) and inactive in [8]; 43.6 µM (active) and inactive in [9]; 54.9 µM (active) and 21.3 µM (active) in [13]; 48.6 µM (active) and inactive in test [15]. The Potency result in test [2], in [3], in test [4], in test [5], in test [11] and in [14] was “inactive” each time. Also, in [16], the Potency entry is “inactive”. In addition, the result in [10], in test [12] and in [17] was inactive.

On to `O=[N+]([O-])c1cccc2ccccc12`, for which the Potency result in test [1], in test [2], in test [3], in [4], in test [5] and in test [8] was “inactive” each time. The Potency result in test [11], in test [13], in test [14], in test [15] and in [16] was “inactive” in each case. Besides, the compound was called inactive in [10], in test [12] and in test [17].

For the compound `Clc1nc(Cl)nc(Cl)n1`, the Potency entry in test [1], in [2], in test [3], in test [4], in test [5] and in test [8] was “inactive” in each case. In addition, the Potency result in test [9], in test [11], in test [13], in test [14], in test [15] and in test [16] was “inactive” in each case. Moreover, the compound was classed as inactive in test [6], in test [7], in test [10], in test [12] and in [17].

Regarding `OCC(O)CO`, the Potency result in test [1], in test [2], in test [3], in test [4], in test [18] and in test [20] was “inactive” in each case. Also, the Potency entry in test [5], in [8], in test [9], in [11], in test [13] and in test [14] was “inactive” each time. Further, the Potency entry in [15] and in test [16] was “inactive” each time. Moreover, the result in test [19], in test [6], in test [7], in [10], in test [12] and in [17] was inactive.

Turning to `N[C@@H](Cc1ccc(N(CCCl)CCCl)cc1)C(=O)O`, the Potency entry in [1], in [2], in test [3], in [4], in [18] and in test [20] was “inactive” in each case. Also, the Potency result in [5], in test [8], in test [9], in test [11], in test [13] and in [16] was “inactive” in each case. Also, the compound was classed as inactive in test [19], in test [10], in [12] and in test [17]. Also, the Potency in test [14] is 16.8 µM (active); in test [15], 11.7 µM (active) and 13.3 µM (active).

Turning to `C1=Cc2cccc3cccc1c23`, the Potency entry in test [1], in [2], in [3], in test [4], in test [5] and in test [8] was “inactive” each time. In addition, the Potency result in test [11], in [13], in [14], in [15] and in test [16] was “inactive” each time. For the same compound, the compound was called inactive in [6], in test [7], in test [10], in test [12] and in test [17].
